Compound activity as filed in PubChem.
Hits are enriched below; roughly 3.8% of the tested compounds scored in any of these assays.
GLS inhibitor: glutaminase GLS (human) inhibition. O94925. GLS enzymatic activity, qHTS titration. Potency, µM (series often up to 45.5 µM), usual class: inhibitors. actives 0.21% (n = 410,000). AID 624170
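Glutamate formation by hKGA was monitored fluorometrically using coupled glutamate oxidase, HRP and Amplex Red. Substrate was added as 1 mM L-glutamine solution; incubation was 30 min at RT after an initial read.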
Sfp PPTase inh: Sfp phosphopantetheinyl transferase inhibition; Biochemical Sfp PPTase activity, qHTS; Potency, µM, hits mostly inhibitors; actives 3.5% (n = 310,000);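 further: the enzyme is Sfp with the accession as filed and its product quenches rhodamine fluorescence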
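Compounds were incubated with enzyme (final 15 nM) for 15 min at room temperature before substrate addition started the reaction. Fluorescence at 525 nm excitation, 598 nm emission was recorded immediately and after 30 minutes.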
TrxR1 substrate: substrates of rat thioredoxin reductase 1; purified TrxR1 substrate turnover, NADPH consumption readout; AID 588456; Potency, µM (doses to about 114 µM); actives 0.01% (n = 390,000); further: nearly all actives have a fitted effect of over 50% in size
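Rat TrxR1, dispensed at 90 nM, was prereduced with 400 uM NADPH (final) for 5 min at ~22 deg C, then incubated with compound 15 min before 400 uM selenite. A first-read NADPH fluorescence drop versus no-compound background flagged substrates.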
KAT2A inh: inhibitors of human GCN5L2 histone acetyltransferase. Q92830. Potency, µM (doses to about 58.9 µM), actives largely listed as inhibitors. GCN5L2 HAT assay, ThioGlo1 CoA-SH fluorescence. actives 0.21% (n = 390,000)
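Preincubate 20nM GCN5L2 with compound 15 min, RT → add 50uM ThioGlo1 + 75uM H3(1-25) + 70uM acetyl-CoA → read fluorescence 0 and 20 min. Primary qHTS; fluorescent artifacts likely.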
VDR inhibitor: blocks the human vitamin D receptor. VDR-SRC2-3 peptide fluorescence polarization, 2 h. Potency, µM, hits mostly inhibitors. AID 504847. actives 0.93% (n = 400,000). P11473
Target sequence (P11473 whole entry, looked up): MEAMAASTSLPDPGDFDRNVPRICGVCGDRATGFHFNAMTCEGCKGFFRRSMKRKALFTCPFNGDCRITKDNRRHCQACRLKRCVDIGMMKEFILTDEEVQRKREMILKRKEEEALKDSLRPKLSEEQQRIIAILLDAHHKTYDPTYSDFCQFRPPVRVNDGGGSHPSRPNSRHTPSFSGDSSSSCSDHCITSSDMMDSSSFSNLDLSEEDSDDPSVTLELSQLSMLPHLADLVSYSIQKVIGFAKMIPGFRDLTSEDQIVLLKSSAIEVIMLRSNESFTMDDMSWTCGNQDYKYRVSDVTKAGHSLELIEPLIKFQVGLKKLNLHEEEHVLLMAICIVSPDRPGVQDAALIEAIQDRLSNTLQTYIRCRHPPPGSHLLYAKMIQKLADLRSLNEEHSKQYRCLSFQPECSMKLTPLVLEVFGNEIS
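VDR–SRC2-3 interaction, FP format. Cmpds 23 nl via pintool, brief spin, 2 h ambient incubation.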
rTrxR1 inhibitor: blocks rat thioredoxin reductase 1. recombinant rTrxR1, NADPH fluorescence consumption, selenite substrate. Potency, µM (top dose mostly 114 µM), actives largely listed as inhibitors. actives 1% (n = 390,000); further: nearly all actives have a fitted effect of over 65% in size
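Rat TrxR1 (90 nM in the dispensed reagent) was pre-reduced with 400 uM NADPH for 5 min at room temperature, then incubated with compound for 15 min. After 400 uM selenite was added, NADPH fluorescence (Ex 340/Em 450 nm) was followed for 8 min.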
A number is an active result; – = inactive; ? = inconclusive; · = no result shown; [ ] = dose if it differs, or a comment. The call rests on the fitted dose curve; in most records, active means well fitted curve in the direction sought with a large enough effect; inconclusive means small, poorly fitted or top-dose-only effect, or another doubt; inactive means no such curve, though single readings can be large; an effect the other way counts as inactive or inconclusive.

SMILES	GLS inhibitor	Sfp PPTase inh	TrxR1 substrate	KAT2A inh	VDR inhibitor	rTrxR1 inhibitor
CN(C(=S)Nc1ccc(Oc2ccccc2)cc1)c1ccc(O)cc1	–	7.94µM	–	–	?	?
CCN(CC)CCNC(=O)c1ccc(NC(=O)c2ccc(Cl)c(S(=O)(=O)N3CCCCCC3)c2)cc1	–	50µM	–	–	–	–
S=c1[nH]c2ccc(Cc3ccc4[nH]c(=S)[nH]c4c3)cc2[nH]1	–	28µM	–	–	–	–
Cc1nn(C)c(C)c1/C=N/NC(=O)CCn1nc(C)c([N+](=O)[O-])c1C	–	–	–	–	–	–
C=CCn1c(=O)[nH]c2nc3cc(N=CN(C)C)c(C)cc3nc2c1=O	–	50.1µM	–	–	–	–
CCOc1ccc(NC2C=CS(=O)(=O)C2)cc1 (stereo not drawn)	–	–	–	–	–	?
Cc1ccc(S(=O)(=O)/N=C(\N)Nc2nc(C)c3ccccc3n2)cc1	–	89.1µM	–	–	–	–
CC(C)(C)CC(=O)Nc1nnc(CCc2ccccc2)s1	–	–	–	–	–	–
O=c1[nH]c(/C=C\c2ccc(O)c(O)c2)nc(O)c1[N+](=O)[O-]	7.94µM	44.7µM	?	–	–	?
COc1ccc(C(=O)N/C(=C/c2cccc3ccccc23)C(=O)NCCc2c[nH]c3ccccc23)cc1OC	–	–	–	–	–	–
CCC(CC)c1nnc(NC(=O)CS(=O)(=O)c2ccccc2)s1	?	50µM	–	–	?	–
S=C(NCc1ccco1)N1CCN(C/C=C/c2ccccc2)CC1	–	79µM	–	–	–	–
O=C(COc1ccc(Cl)cc1)Nc1ccccc1C(=O)OCc1cc(=O)n2ccsc2n1	–	·	–	–	–	–
COc1ccccc1OCC(=O)N1CCCCCC1	–	·	·	·	·	·
Fc1ccc(Nc2nc(-c3cccnc3)cs2)cc1	–	–	–	–	–	–
CC(C)c1ccc(-c2nc3c([nH]2)c(=O)n(C)c(=O)n3C)cc1	–	–	–	–	–	–
COC(=O)c1cc(NC(=O)/C=C/c2ccccc2)ccc1O	·	–	·	–	·	·
O=C(Nc1cccc(O)c1)c1cc2nc(-c3ccc(Br)cc3)cc(C(F)(F)F)n2n1	–	·	–	?	–	–
Cc1cccn2c(=O)c(/C=C(\C#N)C(=O)NC3CCS(=O)(=O)C3)c(Oc3ccccc3Cl)nc12 (stereo not drawn)	–	–	–	–	18µM	–
COc1ccc2c(N)c(C(=O)NN)[nH]c2c1	13µM	–	–	–	–	–
O=S(=O)(c1ccc(NC(=S)N2CCN(c3ccc(O)cc3)CC2)cc1)N1CCOCC1	7.1µM	–	–	–	–	–
CC(=O)N1CCSc2ccc(S(=O)(=O)NCc3ccc(F)cc3)cc21	–	–	–	–	–	–
CC(=O)NNc1nc(-c2ccc(NC(C)=O)cc2)cs1	–	50µM	–	–	–	–
CCC(C)C1C(C#N)=C(N)Oc2n[nH]c(C)c21 (stereo not drawn)	–	–	–	–	–	–
Oc1ccccc1-c1nc2cnccn2c1Nc1ccc(Cl)cc1	–	·	–[2.29 µM]	–	–	–
SMILES	GLS inhibitor	Sfp PPTase inh	TrxR1 substrate	KAT2A inh	VDR inhibitor	rTrxR1 inhibitor
COc1ccc(C2/C=C\CN(CC(C)C)C(Cc3ccccc3)C(=O)N2Cc2ccc(F)cc2)cc1 (stereo not drawn)	·	–	–	·	–	–
Cc1cc(C(=O)N/N=C/c2cc(Br)c(Br)o2)n[nH]1	–	?	–	–	?	35µM
c1ccc(-c2cccc(N3CCC4(CCNCC4)CC3)c2)cc1	·	–	·	–	89µM	·
Nc1nnc(CC(=O)N/N=C/c2ccc(-c3ccccc3)o2)s1	–	?	–	–	–	–
COCCNc1nc(Oc2cncc(Cl)c2)c2sccc2n1	–	·	·	·	·	·
Cn1nnnc1SCC1=C(C(=O)O)N2C(=O)[C@@H](NC(=O)[C@H](OC=O)c3ccccc3)[C@H]2SC1	22.4µM	·	·	·	·	·
O=C(/C=C/c1cccc2ccccc12)c1ccncc1	–	25.1µM	–	–	14.1µM	?
Cc1nc2ccccn2c1-c1csc(Nc2cccc(C(=O)O)c2)n1	–	79µM	–	–	–	–
CN1Cc2c(N3CCOCC3)nc3sc(C(=O)c4ccc(Br)cc4)c(N)c3c2CC1(C)C	–	45µM	–	–	–	–
CC1CCc2c(sc(NC(=O)C3CCCO3)c2C#N)C1 (stereo not drawn)	–	–	–	–	–	–
COC(=O)[C@]1(Cc2ccccc2)N[C@H](CN(C)C(C)=O)[C@@H]2C(=O)N(Cc3ccccc3)C(=O)[C@@H]21	–	·	–	–	–	–
O=C1C2C3C=CC(C4CC34)C2C(=O)N1/N=C/c1ccc(-c2cccc([N+](=O)[O-])c2)o1 (stereo not drawn)	–	–	–	–	–	–
Nc1cccc2c(O)cc(S(=O)(=O)O)cc12	2.82µM	·	–	·	12.6µM	–
CCn1c(N)c(C(=O)NCCOC)sc1=S	–	56µM	–	–	–	–
COC(=O)c1ccc(CSc2nc3scc(-c4cccs4)c3c(=O)[nH]2)o1	–	56µM	–	–	–	?
CCN(CC)c1ccc(C(=O)N2CCN(Cc3ccccc3)CC2)cc1	–	–	–	–	–	–
COc1cc(C(C[N+](=O)[O-])c2c(C)cc3ccccn23)ccc1O (stereo not drawn)	7.9µM	?	–	–	–	–
Cc1ccc(C(=O)N/N=C\c2ccc(Br)o2)o1	–	–	–	2.5µM	–	?
CCOC(=O)C1=NOC2(C1)C(=O)Nc1ccc(OC(F)(F)F)cc12 (stereo not drawn)	–	·	·	·	·	·
Cc1nc2c(-c3ccc(F)cc3)c(C)nn2c(C)c1CCC(=O)NC(C)CCc1ccco1 (stereo not drawn)	–	–	–	–	–	79µM
Cc1cc(NN)nc(NS(=O)(=O)c2ccccc2)n1	–	56µM	–	–	–	–
Cn1c(N)c(S(=O)(=O)N2CCN(Cc3ccccc3)CC2)c(=O)n(C)c1=O	–	–	–	–	–	–
CSc1ccccc1NC(=O)c1ccc([N+](=O)[O-])cc1	–	56.2µM	–	–	?	–
Cc1c(NC(=S)Nc2ccccc2C(F)(F)F)cccc1[N+](=O)[O-]	–	–	–	–	–	?
